Test [1] is described as follows: rapamycin-like changes in RPL19A-GFP expression – cell-based, S. cerevisiae, multiplex flow cytometry, primary screen (AID 1862; in the data active = percent of DMSO control GFP below about 86%;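 note: lower values mimic rapamycin by blocking the RPL19A rise seen in DMSO cells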). The note with it: S. cerevisiae RPL19A-GFP strain, flow cytometry fluorescence, 3 h; at 10 µM; stronger effect = lower value.
Test [2] in a line: TOR pathway GLN3 branch reporter MEP2-GFP changes – S. cerevisiae, multiplex flow cytometry, primary screen (AID 1867;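 active = GFP response, as percent of the DMSO control, above the screen-wide mean plus 3 SD, about 139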;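 note: median GFP channel fluorescence of barcode-gated MEP2-GFP cells measured by flow cytometry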). The note with it: S. cerevisiae MEP2-GFP strain, 3 h, at 10 µM, stronger effect = higher value, 100% means same as DMSO wells.
Test [3] is described as follows: TOR pathway RTG branch CIT2 reporter changes – S. cerevisiae, GFP fusion, multiplex flow cytometry, primary screen (AID 1870).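 Note: barcoded CIT2-GFP strain pooled with four other GFP strains with rapamycin as positive control; median GFP fluorescence per well over plate mean of DMSO wells so 100% = DMSO.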 The note with it: S. cerevisiae CIT2-GFP expression, 3 h, at 10 µM, stronger effect = higher value.
Test [4] in a line: TOR pathway LAP4-GFP level changes – S. cerevisiae, multiplex flow cytometry, primary screen (AID 1873;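 active = GFP signal, as percent of the solvent control, above the screen mean plus 3 SD, about 149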). The note with it: S. cerevisiae LAP4-GFP expression, 3 h, at 10 µM, stronger effect = higher value.
Test [5] in a line: yeast AGP1-GFP level changes, GLN3 branch – cell-based, multiplex flow cytometry, S. cerevisiae, primary screen (AID 1887;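 active = GFP signal above the screen-wide mean plus 3 SD, that is over about 124.5% of the solvent control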;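 note: AGP1-GFP fusion strain of S. cerevisiae within a five-strain barcoded multiplex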). The note with it: 3 h, at 10 µM, stronger effect = higher value.
The nature of test [6]: reduced mouse 2C T cell binding to pMHC/ICAM-1 vesicles – MLPCN validation set, flow cytometry, LFA-1/ICAM-1 modulator project, pilot screen (AID 2523;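 active = response below a set limit, under 55% cells CD8-positive and vesicle-bound, and CD8 cells' 90th-percentile brightness under 279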;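 for vesicle binding response: mean PE anti-B7-1 fluorescence of CD8+ cells relative to row control; 100% = QL9-loaded vesicles with DMSO vehicle in the same plate row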). The note with it: 2C mouse CD8+ T cells, at 7 µM, stronger effect = lower value; double positive events: measured here: CD8+/vesicle+ event percentage.
Test [7] addresses Integrin beta-1 (Homo sapiens) + Integrin alpha-4 (Homo sapiens) (UniProt P13612+P05556). Nature of the test: alpha4beta1 integrin LIBS antibody binding reduction – U937 cells, HUTS-21 mAb, flow cytometry, validation set, VLA-4 allosteric modulator project, pilot screen (AID 2674;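 active = inhibition above 50%, about 3 SD of the validation set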;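 note: antibody binding induced by the VLA-4 ligand LDV present at three times its Kd; 0% = LDV ligand with antibody and no compound and 100% = antibody without LDV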). The note with it: HUTS-21 LIBS mAb binding, at 6.7 µM, stronger effect = higher value, binding induced by LDV ligand.

Test [8] is described as follows: calorie-restriction mimetic ROS inhibitors, yeast – validation compound set, pilot screen (AID 2706;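 active = superoxide response below 65% of plate, a cut near 3 SD across the whole screen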;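 note: yeast exposed to compound for one week at 30 degrees C before staining; 100% = mean of all compound wells on the same plate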). The note with it: S. cerevisiae aging, superoxide DHE fluorescence; at 10 µM; stronger effect = lower value.
Test [9] concerns the target Beta-adrenergic receptor kinase 1 (Homo sapiens) (UniProt P25098). Nature of the test: GRK2 binders displacing RNA aptamer, biochemical, validation, human GRK2, bead flow cytometry (AID 488806;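 active = aptamer binding inhibition above 30%, about 3 SD of noise from non-fluorescent compounds; inactive = inhibition at or below 30%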). The note with it: bead-bound GRK2, FAM-aptamer displacement, at 10 µM, stronger effect = higher value.
Test [10] has as its target Beta-2 adrenergic receptor (Homo sapiens) (UniProt P07550). Put plainly: agonist-induced loss of surface beta2AR – cell-based, FAP fluorogen, flow cytometry, validation set, pilot screen (AID 504459;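 active = percent response above 42, roughly 3 SD of non-fluorescent test compounds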;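 note: agonist-driven loss of surface beta2AR via internalization measured by FAP dye flow cytometry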). The note with it: Am2.2-beta2AR cells, at 10 µM, stronger effect = higher value.
Test [11] has as its target AP-2 complex subunit beta (Homo sapiens) (UniProt P63010). Nature of the test: beta-arrestin/AP2 interaction blockers – biochemical, validation set, GST-AP2 beads, flow cytometry, pilot screen (AID 504541;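 active = inhibition above 54%, about 3 SD of non-fluorescent compounds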;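 note: AP2 carries R879A mutation and is captured from E. coli lysate; bead-bound FITC arrestin peptide fluorescence measuring arrestin peptide binding to AP2; 0% = DMSO wells and 100% = excess unlabeled arrestin peptide control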). The note with it: FITC arrestin peptide, at 10 µM, stronger effect = higher value, AP2 beta2 appendage fragment, R879A mutant.
Test [12] in a line: cytosolic pH regulators acting via V-ATPase – S. cerevisiae, pHLuorin, HTS validation (AID 504600; in the data active = response above about 15%;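 note: plate controls were DMSO for no effect and reference compound for full effect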). The note with it: V-ATPase proton transport, at 10 µM, stronger effect = higher value.
Test [13] deals with anti-desmoglein-3 scFv antibody binding to human DSG3. Nature of the test: blockers of pathogenic pemphigus antibody–desmoglein-3 binding – biochemical, validation compound set, bead-based, flow cytometry, pilot screen (AID 588368;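 active = binding below the plate cutoff, the plate median minus 3 SD, with a reading above zero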;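 note: signal is the median channel fluorescence of bead-bound GFP antibody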). The note with it: Protein G beads, DSG3-Fc, scFv-GFP binding, at 10 µM, stronger effect = lower value.
Test [14] can be described thus: Nile Red efflux blockade in pump-expressing yeast – validation compound set, multiplex, phenotypic, pilot screen (AID 588506;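 active = efflux inhibition above 0.42, the validation set average plus 4 SD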;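 note: Nile Red retained in cells so higher fluorescence means more efflux inhibition; 0 = negative control wells and 1 = enniatin B 25 µM full block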). The note with it: S. cerevisiae pump-expressing triplex, Nile Red efflux flow cytometry; at 10 µM; stronger effect = higher value; the pumps come from Candida albicans.
The target in test [15] is ATP-binding cassette sub-family B member 6 (Homo sapiens) (UniProt Q9NP58). Nature of the test: blockers of ABCB6-driven porphyrin uptake – K562-ABCB6 cells, flow cytometry, validation set, pilot screen (AID 588550;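 active = inhibition above the screen-wide mean plus 3 SD, about 51%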;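 note: 0% = DMSO wells and 100% = benzethonium chloride 70 µM positive control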). The note with it: K562-ABCB6 porphyrin accumulation, 1 h, at 10 µM, stronger effect = higher value.
ATP-binding cassette sub-family B member 6 (Homo sapiens), sequence (Q9NP58 whole entry, looked up): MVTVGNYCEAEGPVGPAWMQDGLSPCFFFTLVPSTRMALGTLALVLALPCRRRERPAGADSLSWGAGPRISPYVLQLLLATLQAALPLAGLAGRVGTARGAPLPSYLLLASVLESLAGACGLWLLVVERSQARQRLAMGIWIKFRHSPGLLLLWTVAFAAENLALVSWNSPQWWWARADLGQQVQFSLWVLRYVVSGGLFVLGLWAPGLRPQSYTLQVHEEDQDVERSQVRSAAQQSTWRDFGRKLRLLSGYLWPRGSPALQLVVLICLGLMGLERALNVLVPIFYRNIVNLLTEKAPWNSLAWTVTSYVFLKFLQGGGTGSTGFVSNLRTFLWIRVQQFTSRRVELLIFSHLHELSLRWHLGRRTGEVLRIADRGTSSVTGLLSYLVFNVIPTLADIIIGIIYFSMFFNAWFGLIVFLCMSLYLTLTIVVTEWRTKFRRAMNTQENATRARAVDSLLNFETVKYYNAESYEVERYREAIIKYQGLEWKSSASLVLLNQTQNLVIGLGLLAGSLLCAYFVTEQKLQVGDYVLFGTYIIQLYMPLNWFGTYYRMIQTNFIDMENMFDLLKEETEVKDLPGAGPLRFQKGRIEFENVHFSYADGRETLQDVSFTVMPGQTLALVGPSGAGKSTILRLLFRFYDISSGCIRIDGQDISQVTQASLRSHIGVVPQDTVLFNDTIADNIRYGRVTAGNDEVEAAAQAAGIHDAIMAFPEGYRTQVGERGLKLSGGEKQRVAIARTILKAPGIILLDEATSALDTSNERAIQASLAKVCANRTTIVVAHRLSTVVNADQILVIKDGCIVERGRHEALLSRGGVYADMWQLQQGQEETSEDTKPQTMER
Test [16] can be described thus: AML differentiation inducers, ER-HoxA9 marrow cells – cell-based, GFP/MAC1 double positive, flow cytometry, validation set, primary screen (AID 588685;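 active = differentiation response of at least 50%, scaled between solvent and reference control, from cells with both markers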;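 note: compound exposure lasts four days before antibody staining and flow analysis; 0% = DMSO wells and 100% = 5 µM fulvestrant positive control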). The note with it: stronger effect = higher value, normalized: vehicle 0, fulvestrant 100.

Records with an inconclusive call do not appear. Active and inactive are the calls of the source.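 Rule for the calls, unless noted: active = percent response above a set limit, the screen-wide mean plus 3 SD (cut at about 130% in these data); inactive = the rest.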

AP-2 complex subunit beta (Homo sapiens), sequence (P63010 whole entry, looked up, the tested form may be a part, one chain of several): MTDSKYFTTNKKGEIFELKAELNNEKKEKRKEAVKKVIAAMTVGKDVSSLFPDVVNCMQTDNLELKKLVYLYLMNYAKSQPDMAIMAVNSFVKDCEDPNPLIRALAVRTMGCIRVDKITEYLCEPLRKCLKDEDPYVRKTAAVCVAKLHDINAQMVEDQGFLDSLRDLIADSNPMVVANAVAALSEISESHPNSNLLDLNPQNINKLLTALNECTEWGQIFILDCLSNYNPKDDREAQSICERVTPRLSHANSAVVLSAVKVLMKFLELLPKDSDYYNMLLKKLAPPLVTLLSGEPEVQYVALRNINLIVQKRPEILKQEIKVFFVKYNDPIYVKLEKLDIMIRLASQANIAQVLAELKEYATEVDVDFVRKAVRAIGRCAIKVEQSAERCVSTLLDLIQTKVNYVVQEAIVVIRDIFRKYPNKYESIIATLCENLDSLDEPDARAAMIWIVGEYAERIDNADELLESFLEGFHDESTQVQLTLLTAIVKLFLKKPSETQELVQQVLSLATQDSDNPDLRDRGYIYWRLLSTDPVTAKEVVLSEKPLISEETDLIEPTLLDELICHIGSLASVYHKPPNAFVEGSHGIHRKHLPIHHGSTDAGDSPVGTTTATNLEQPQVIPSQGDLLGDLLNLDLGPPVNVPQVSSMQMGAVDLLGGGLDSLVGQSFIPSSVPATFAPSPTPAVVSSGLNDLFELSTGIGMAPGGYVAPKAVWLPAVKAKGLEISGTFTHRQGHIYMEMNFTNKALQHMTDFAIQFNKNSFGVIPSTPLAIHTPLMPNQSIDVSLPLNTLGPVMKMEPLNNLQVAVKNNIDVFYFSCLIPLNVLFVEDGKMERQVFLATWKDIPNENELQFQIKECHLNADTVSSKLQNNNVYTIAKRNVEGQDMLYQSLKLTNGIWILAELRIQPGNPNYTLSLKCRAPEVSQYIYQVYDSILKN
Beta-2 adrenergic receptor (Homo sapiens), sequence (P07550 whole entry, looked up): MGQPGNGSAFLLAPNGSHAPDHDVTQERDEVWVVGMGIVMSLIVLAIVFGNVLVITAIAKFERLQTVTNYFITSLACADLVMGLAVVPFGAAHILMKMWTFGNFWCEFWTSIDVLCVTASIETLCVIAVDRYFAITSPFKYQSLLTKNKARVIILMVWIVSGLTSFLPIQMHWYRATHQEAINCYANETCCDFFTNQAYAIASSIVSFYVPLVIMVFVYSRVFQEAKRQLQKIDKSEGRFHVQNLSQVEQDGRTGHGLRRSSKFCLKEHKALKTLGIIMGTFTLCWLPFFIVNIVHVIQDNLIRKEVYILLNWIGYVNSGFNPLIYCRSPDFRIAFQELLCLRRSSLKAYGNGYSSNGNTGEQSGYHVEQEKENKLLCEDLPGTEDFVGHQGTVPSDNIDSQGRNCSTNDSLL
Integrin beta-1 (Homo sapiens) + Integrin alpha-4 (Homo sapiens), sequence (P05556 whole entry, looked up): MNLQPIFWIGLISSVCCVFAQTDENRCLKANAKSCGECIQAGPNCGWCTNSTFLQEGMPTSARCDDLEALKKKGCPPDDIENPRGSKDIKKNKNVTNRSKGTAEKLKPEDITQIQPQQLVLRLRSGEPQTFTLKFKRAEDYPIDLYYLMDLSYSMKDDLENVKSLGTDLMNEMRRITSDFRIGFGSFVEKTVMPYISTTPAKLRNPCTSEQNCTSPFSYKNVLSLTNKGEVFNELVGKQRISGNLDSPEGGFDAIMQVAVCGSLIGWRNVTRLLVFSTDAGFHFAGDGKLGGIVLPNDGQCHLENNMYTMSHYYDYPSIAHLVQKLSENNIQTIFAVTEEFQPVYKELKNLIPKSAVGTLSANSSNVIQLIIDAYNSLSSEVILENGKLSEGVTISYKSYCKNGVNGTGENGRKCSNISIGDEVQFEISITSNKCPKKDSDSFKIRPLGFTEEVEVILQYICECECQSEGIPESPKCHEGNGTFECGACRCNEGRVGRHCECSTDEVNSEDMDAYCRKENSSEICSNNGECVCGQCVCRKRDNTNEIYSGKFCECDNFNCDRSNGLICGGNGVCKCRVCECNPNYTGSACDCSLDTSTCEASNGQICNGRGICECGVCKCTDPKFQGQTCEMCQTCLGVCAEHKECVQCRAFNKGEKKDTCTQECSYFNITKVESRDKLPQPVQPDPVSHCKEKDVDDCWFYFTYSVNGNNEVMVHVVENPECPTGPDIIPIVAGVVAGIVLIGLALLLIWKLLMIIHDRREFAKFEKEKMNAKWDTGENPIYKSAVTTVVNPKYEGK
Integrin beta-1 (Homo sapiens) + Integrin alpha-4 (Homo sapiens), sequence (P13612 whole entry, looked up): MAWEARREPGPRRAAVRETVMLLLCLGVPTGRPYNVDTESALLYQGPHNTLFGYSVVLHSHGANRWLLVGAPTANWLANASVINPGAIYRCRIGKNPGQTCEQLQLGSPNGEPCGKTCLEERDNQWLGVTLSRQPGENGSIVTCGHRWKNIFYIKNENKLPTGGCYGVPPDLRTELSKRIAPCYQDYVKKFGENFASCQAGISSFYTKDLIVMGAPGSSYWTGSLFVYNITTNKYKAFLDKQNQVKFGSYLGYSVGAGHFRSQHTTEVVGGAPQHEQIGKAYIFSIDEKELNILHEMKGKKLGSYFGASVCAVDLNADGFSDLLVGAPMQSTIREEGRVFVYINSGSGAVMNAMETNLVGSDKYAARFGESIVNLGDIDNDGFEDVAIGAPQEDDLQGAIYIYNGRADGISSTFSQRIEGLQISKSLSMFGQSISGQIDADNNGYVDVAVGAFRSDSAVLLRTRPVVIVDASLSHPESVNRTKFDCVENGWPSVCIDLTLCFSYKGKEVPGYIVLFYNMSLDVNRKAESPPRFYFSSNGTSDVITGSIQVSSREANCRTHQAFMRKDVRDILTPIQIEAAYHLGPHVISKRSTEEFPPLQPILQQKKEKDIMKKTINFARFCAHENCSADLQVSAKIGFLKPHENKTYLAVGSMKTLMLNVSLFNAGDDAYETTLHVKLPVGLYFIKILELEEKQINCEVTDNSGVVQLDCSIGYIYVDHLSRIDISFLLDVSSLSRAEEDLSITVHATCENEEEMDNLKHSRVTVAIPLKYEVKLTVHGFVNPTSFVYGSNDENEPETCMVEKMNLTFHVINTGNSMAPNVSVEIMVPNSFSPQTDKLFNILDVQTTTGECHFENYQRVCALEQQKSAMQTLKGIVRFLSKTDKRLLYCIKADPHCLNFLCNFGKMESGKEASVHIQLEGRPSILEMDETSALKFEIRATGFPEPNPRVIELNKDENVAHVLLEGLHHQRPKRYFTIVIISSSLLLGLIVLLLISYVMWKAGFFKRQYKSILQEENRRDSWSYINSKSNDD
Beta-adrenergic receptor kinase 1 (Homo sapiens), sequence (P25098 whole entry, looked up): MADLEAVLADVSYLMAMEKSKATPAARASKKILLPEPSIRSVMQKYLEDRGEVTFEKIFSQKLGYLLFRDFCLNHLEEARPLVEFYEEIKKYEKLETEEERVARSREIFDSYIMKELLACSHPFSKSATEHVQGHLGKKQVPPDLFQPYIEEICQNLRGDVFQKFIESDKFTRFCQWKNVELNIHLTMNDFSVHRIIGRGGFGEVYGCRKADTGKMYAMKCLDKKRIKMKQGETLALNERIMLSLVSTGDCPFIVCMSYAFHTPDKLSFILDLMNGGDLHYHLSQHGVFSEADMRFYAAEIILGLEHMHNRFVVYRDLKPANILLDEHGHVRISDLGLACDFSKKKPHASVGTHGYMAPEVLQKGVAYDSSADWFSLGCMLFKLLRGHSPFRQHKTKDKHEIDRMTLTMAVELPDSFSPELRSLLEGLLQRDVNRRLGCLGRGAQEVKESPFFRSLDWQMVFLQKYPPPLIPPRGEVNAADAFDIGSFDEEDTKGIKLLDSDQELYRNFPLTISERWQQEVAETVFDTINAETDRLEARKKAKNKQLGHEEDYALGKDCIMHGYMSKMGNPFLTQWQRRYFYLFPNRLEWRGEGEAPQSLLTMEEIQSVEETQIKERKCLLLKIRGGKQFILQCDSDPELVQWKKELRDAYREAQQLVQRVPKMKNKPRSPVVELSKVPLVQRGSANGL

Consider `CC1(C)CC(CNCCC(c2ccc(F)cc2)c2ccco2)CCO1` (stereo not drawn), for which the percent of DMSO control GFP in [1] is 96.1% (inactive). Also, the GFP response vs DMSO was 110% (inactive) in test [2] and 82.5% (inactive) in test [4]. In test [3], the percent response of DMSO control was 106% (inactive). The GFP response, % of DMSO in [5] was 103% (inactive). Also, in test [6], the double positive events amounted to 93.3%. For the same compound, the vesicle binding response in test [6] was 272% (inactive). For the same compound, the inhibition in test [7] is 3.55% (inactive); in test [11], 0.76% (inactive); in test [15], 11% (inactive). The superoxide response (% of plate) in test [8] is 87.8% (inactive). Besides, in test [9], the aptamer binding inhibition is 3% (inactive). Besides, the response in test [10] is 4.87% (inactive); in test [12], 5.44% (inactive). Also, in [13], the binding (% of control) was 104% (inactive). For the same compound, the efflux inhibition (fraction of control) in test [14] is 0.12 (inactive). Besides, the differentiation response in test [16] is -4.09% (inactive).

For the compound `O=C(NC(=S)N1CCCCC1)c1cccnc1`, in test [1], the percent of DMSO control GFP is 102% (inactive). Moreover, the values for the GFP response vs DMSO in test [2] and in [4] were 95.1% (inactive) and 108% (inactive), respectively. For the same compound, in [3], the percent response of DMSO control is 97.8% (inactive). Moreover, in test [5], the GFP response, % of DMSO is 99.4% (inactive). Besides, the double positive events in test [6] was determined as 60.8%. Further, the vesicle binding response in [6] is 95.6% (inactive). Also, the results for the inhibition in [7], in test [11] and in [15] were 11% (inactive), -15.4% (inactive) and -15% (inactive), respectively. In addition, the superoxide response (% of plate) in [8] is 89.9% (inactive). The aptamer binding inhibition in [9] was -3% (inactive). Further, the results for the response in [10] and in [12] were -0.16% (inactive) and -2.13% (inactive), respectively. Also, the binding (% of control) in test [13] is 93.3% (inactive). For the same compound, in [14], the efflux inhibition (fraction of control) was -0.07 (inactive). Also, the differentiation response in test [16] is 21.8% (inactive).

On to `Cc1ccc2[nH]c(=O)c(Cc3ccccc3)c(O)c2c1`, for which the percent of DMSO control GFP in test [1] is 102% (inactive). Besides, the results for the GFP response vs DMSO in [2] and in [4] were 105% (inactive) and 94.7% (inactive), respectively. Further, in test [3], the percent response of DMSO control is 107% (inactive). The GFP response, % of DMSO in test [5] is 102% (inactive). The double positive events in [6] is 60.7%. Further, the vesicle binding response in test [6] was 224% (inactive). Moreover, the inhibition was 3.7% (inactive) in [7], -9.35% (inactive) in [11] and -1% (inactive) in test [15]. In addition, the superoxide response (% of plate) in [8] was 105% (inactive). The aptamer binding inhibition in test [9] is 0% (inactive). Further, the response in test [10] was -3.71% (inactive); in [12], 4.49% (inactive). Besides, the binding (% of control) in test [13] was 90.6% (inactive). In addition, in [14], the efflux inhibition (fraction of control) was -0.07 (inactive). Besides, the differentiation response in test [16] was -8.55% (inactive).

Regarding `CC(=O)N(CCC1(c2ccc(C)cc2)CCOC(C(C)C)C1)Cc1ccco1` (stereo not drawn), the percent of DMSO control GFP in [1] was 93.9% (inactive). Further, the GFP response vs DMSO is 108% (inactive) in test [2] and 82% (inactive) in test [4]. For the same compound, the percent response of DMSO control in [3] was 116% (inactive). Besides, the GFP response, % of DMSO in test [5] was 96.6% (inactive). The compound further returned a double positive events in test [6] of 46.3%. Further, the vesicle binding response in [6] is 74.9% (active). In addition, the inhibition in [7] is -16.8% (inactive); in test [11], 3.24% (inactive); in [15] it was 9% (inactive). Besides, the superoxide response (% of plate) in [8] was 99.9% (inactive). Besides, the aptamer binding inhibition in [9] was -4% (inactive). Further, the response in test [10] was -3.21% (inactive); in test [12] it was -0.03% (inactive). Further, in [13], the binding (% of control) is 99.6% (inactive). Besides, the efflux inhibition (fraction of control) in test [14] was 0.05 (inactive). In addition, the differentiation response in test [16] is -1.64% (inactive).

The record behind these values is PubChem BioAssay.
